# Screening data: PubChem, National Center for Advancing Translational Sciences (NCATS)
# Sampled rows, rich in hits. Any-hit rate of the full collection: about 3.8%.
# GCN5L2 inh – GCN5L2 (KAT2A) acetyltransferase inhibition; GCN5L2 HAT assay, ThioGlo1 CoA-SH fluorescence; Potency, µM (series often up to 58.9 µM), hits mostly inhibitors; Q92830; actives 0.21% (n = 390,000); AID 504327
# Target sequence (Q92830 whole entry, looked up): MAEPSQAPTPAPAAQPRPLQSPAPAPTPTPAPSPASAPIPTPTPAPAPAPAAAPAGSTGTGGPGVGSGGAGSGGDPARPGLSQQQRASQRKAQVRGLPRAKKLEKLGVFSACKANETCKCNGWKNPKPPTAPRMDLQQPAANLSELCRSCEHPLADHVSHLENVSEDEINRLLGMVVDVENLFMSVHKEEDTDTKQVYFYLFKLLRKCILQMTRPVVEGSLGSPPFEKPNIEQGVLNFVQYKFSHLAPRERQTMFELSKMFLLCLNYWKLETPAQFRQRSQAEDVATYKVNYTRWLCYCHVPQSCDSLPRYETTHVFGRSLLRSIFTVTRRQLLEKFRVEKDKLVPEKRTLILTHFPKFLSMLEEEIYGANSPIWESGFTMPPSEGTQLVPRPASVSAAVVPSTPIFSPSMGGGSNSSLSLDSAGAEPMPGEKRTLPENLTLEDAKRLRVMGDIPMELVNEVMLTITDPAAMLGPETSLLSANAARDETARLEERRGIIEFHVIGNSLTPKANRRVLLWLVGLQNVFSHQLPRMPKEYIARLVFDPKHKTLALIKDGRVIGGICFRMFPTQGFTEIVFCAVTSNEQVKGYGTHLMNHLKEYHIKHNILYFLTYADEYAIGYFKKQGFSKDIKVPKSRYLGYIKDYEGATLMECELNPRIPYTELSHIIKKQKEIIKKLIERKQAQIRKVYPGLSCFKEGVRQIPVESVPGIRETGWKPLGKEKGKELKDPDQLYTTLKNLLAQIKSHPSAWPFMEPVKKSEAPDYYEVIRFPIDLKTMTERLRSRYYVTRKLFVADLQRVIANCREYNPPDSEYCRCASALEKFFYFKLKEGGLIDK
#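 Fluorescence readout, Ex340nm/Em540nm: ThioGlo1 (50uM final) reacts with free CoA thiol released as 20nM GCN5L2 acetylates H3(1-25) peptide (75uM) using acetyl-CoA (70uM). Compound and enzyme sat 15 min beforehand; 20 min room-temperature reaction.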
# TrxR1 substrate – is turned over as a substrate by rat TrxR1. O89049. purified TrxR1 substrate turnover, NADPH consumption readout. Potency, µM (doses to about 114 µM). actives 0.01% (n = 390,000); note: nearly all actives have a fitted effect of over 50% in size
#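 Rat TrxR1, dispensed at 90 nM, was prereduced with 400 uM NADPH (final) for 5 min at ~22 deg C, then incubated with compound 15 min before 400 uM selenite. A first-read NADPH fluorescence drop versus no-compound background flagged substrates.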
# Sfp PPTase inh – Sfp phosphopantetheinyl transferase inhibition; Q9F4F7; Biochemical Sfp PPTase activity, qHTS; Potency, µM, usual class: inhibitors; actives 3.5% (n = 310,000);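 note: the enzyme is Sfp with the accession as filed and its product quenches rhodamine fluorescence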
#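 Fluorescence-quenching assay: 15 nM Sfp-PPTase preincubated 15 min at room temperature with compound, then 5 uM rhodamine-CoA and 12.5 uM BHQ-2-labelled YbbR peptide added. Fluorescence (ex 525/em 598 nm) read at start and after 30 min; difference gives rate.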
# rTrxR1 inhibitor – blocks rat thioredoxin reductase 1; actives 1% (n = 390,000); Potency, µM (doses to about 114 µM), usual class: inhibitors; O89049; recombinant rTrxR1, NADPH fluorescence consumption, selenite substrate; note: nearly all actives have a fitted effect of over 65% in size
#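 Rat TrxR1 (90 nM in the dispensed reagent) was pre-reduced with 400 uM NADPH for 5 min at room temperature, then incubated with compound for 15 min. After 400 uM selenite was added, NADPH fluorescence (Ex 340/Em 450 nm) was followed for 8 min.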
# GLS inhibitor – blocks human kidney-isoform glutaminase activity | O94925 | GLS enzymatic activity, qHTS titration | Potency, µM (series often up to 45.5 µM), usual class: inhibitors | actives 0.21% (n = 410,000)
#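 hKGA in 45 mM KH2PO4 (pH 8.2), 0.02% Tween-20 with compound, then 1mM L-Glutamine (stock as added) plus glutamate oxidase/HRP/Amplex red coupling mix. Fluorescence read initially and after 30 min at RT; signal change reflects glutamate formation.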
# VDR inh – inhibitors of human vitamin D receptor | actives 0.93% (n = 400,000) | VDR-SRC2-3 peptide fluorescence polarization, 2 h | Potency, µM, hits mostly inhibitors | P11473
#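 VDR–SRC2-3 interaction, FP format. Cmpds 23 nl via pintool, brief spin, 2 h ambient incubation.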
# USP1 UbRho – validation of human USP1/UAF1 inhibitors | actives 50% (n = 50) | Ub-Rhodamine cleavage, fluorescence kinetic read | Potency, µM (titrated, usually from 56.8 µM), hits mostly inhibitors | shares compounds with VDR inh
# VDR confirm – inhibits human vitamin D receptor, primary hit validation | shares compounds with VDR inh | VDR-coactivator inhibition assay, qHTS confirmation | Potency, µM, most hits filed as inhibitors | actives 89% (n = 840)
# VDR FP – blocks human VDR-coactivator binding in fluorescein assay; shares compounds with VDR inh; VDR-coactivator binding, fluorescein fluorescence polarization; Potency, µM (highest dose often 57.1 µM), most hits filed as inhibitors; actives 48% (n = 840); AID 602200
# VDR bla – confirmation of human vitamin D receptor inhibitors in reporter cells. shares compounds with VDR inh. VDR beta-lactamase reporter cells, FRET ratio; cells co-treated with VDR agonist LG190178. Potency, µM (doses to about 46.1 µM), most hits filed as inhibitors. actives 23% (n = 840). AID 602202
# VDR viability – cell toxicity, VDR inhibitor hit counter-screen; shares compounds with VDR inh; cytotoxicity counter-screen, cell viability, qHTS; Potency, µM (doses to about 48.3 µM), hits mostly cytotoxic; actives 18% (n = 840); note: nearly all actives have a fitted effect of over 75% in size
# Numbers stand for hits; n = inactive; u = inconclusive; x = no result shown; ! = a repeat was not active; [ ] = dose if it differs, or a comment. Calls come from the whole dose curve; as a rule, active = well fitted curve in the direction sought with a large enough effect; inconclusive = small, poorly fitted or top-dose-only effect, or another doubt; inactive = no such curve, though single readings can be large; an effect the other way counts as inactive or inconclusive.
SMILES,GCN5L2 inh,TrxR1 substrate,Sfp PPTase inh,rTrxR1 inhibitor,GLS inhibitor,VDR inh,VDR confirm,VDR FP,VDR bla,VDR viability,others
CN(C)C(=O)c1cccc(-c2cc(NC=O)c3ncc(-c4ccc(F)c(Cl)c4)n3c2)c1,x,x,x,x,n,x,x,x,x,x,
CCOC(=O)C1=C(Cc2ccc(OC)cc2)C(=O)c2ccccc2C1=O,n,n,10µM,u,n,7.9µM,0.71,u,23µM,u,
O=C(c1ccc(-c2cccc(C(F)(F)F)c2)o1)N1CCOCC1,n,n,n,n,n,n,x,x,x,x,
CC(C)(C)c1cc(C(c2cccnc2)N2CCN(CCO)CC2)cc(C(C)(C)C)c1O (stereo not drawn),n,n,20µM,u,u,25.1µM,3.77,3.98µM,16.4µM,u,
CCOC(=O)CSC1=NC(=O)/C(=C\c2ccc(Cl)cc2)S1,n,n,u,u,n,79µM,8.4,n,u,u,
CC1(C)CCC2=C(O1)c1ccccc1C(=O)C2=O,n,17.8µM,63.1µM!,25.1µM!,x,8.91µM,14.1,11.2µM,u,23.8µM!,USP1 UbRho=8.35µM
NS(=O)(=O)c1ccc(NC2=CC(=O)C(=O)c3ccccc32)cc1,n,u,n,u,n,u,14.1,7.94µM,u,u,
COc1ccc(CNc2oc(COc3ccccc3Cl)nc2C#N)cc1,n,n,n,n,n,n,x,x,x,x,
COc1ccc(Cl)cc1NC(=O)c1c(NCc2sccc2C)sc2c1CCCC2,u,n,x,n,n,18µM,3.5,3.2µM,n,n,
O=C(O)c1ccc(/C=C2\COc3ccccc3C2=O)cc1,n,n,u,u,n,20µM,21,22µM,u,u,
COc1ccc(/C=C2\COc3ccccc3C2=O)cc1OC,n,n,n,u,n,u,22,16µM,u,u,
Cc1ccc(S(=O)(=O)c2cc(Nc3ccccc3)ccc2O)cc1,n,n,x,u,n,n,x,x,x,x,
CC(C)c1cc(-c2cc(-c3ccc(Cl)cc3)on2)nc(NCC2CC2)n1,n,n,n,n,n,n,x,x,x,x,
O=C(NNc1ccc(F)cc1F)C1CCC1,n,n,n,n,n,n,x,x,x,x,
Cc1ccc2c(c1)Cc1c(nc(-c3ccc(F)cc3)nc1SCC(=O)N1CCCCC1)O2,n,n,x,n,n,n,x,x,x,x,
O=C(COc1ccc(Cl)cc1)Nc1sc2c(c1C(=O)Nc1cccc(Cl)c1)CCCC2,u,n,x,n,n,u,7.9,7.9µM,n,n,
Cn1c(N/N=C/c2c[nH]c3ccccc23)nc2ccccc21,n,n,n,n,n,n,x,x,x,x,
CCN1C/C(=C/c2cccc([N+](=O)[O-])c2)C(=O)/C(=C/c2cccc([N+](=O)[O-])c2)C1,n,n,n,u,n,10µM,3.36,u,2.06µM,u,
CCOc1cc(/C=C2\COc3ccccc3C2=O)cc(Br)c1OCC(=O)N(C)C,n,n[0.457 µM],50µM,u,n,20µM,6,u,u,18µM,
O=[N+]([O-])c1ccc(Sc2cccc[n+]2[O-])c2nonc12,16µM,n,1.3µM,1.6µM,11µM,8.9µM,6,u,3.7µM,u,
COc1ccc(OC)c(CN(CCN2CCOCC2)S(=O)(=O)c2ccc(NC(C)=O)cc2)c1,n,n,n,n,n,n,x,x,x,x,
CC(=O)Oc1cccc(N2C(=O)C3C(C2=O)C2C=CC3C23CC3)c1 (stereo not drawn),n,n,n,n,n,n,x,x,x,x,
CNc1ccnc(-c2ccccc2C(F)(F)F)n1,n,x,n,x,x,n,x,x,x,x,
CC(C)(C)C(=O)Nc1ccc2c(c1)C(=O)C(=O)c1ccccc1-2,x,3.16µM,x,6.31µM,x,8.91µM,1.26,1µM,4.11µM,5.97µM,
O=C(/C=C/c1cccc([N+](=O)[O-])c1)c1cccs1,n,n,n,u,n,u,5.62,7.94µM,n,u,
